# According to PubChem BioAssay AID1159580 (chemical genetic matrix, 2015):
# Among all 5,500 compounds or so, about 2,000 (36%) were called active. Roughly 18% stayed inconclusive and do not appear here. This is one part of the list. Values without a mark were called inactive. No stated cut-off is given here; in the data, active means normalized growth mostly below about 0.91 (no sharp cut-off); inconclusive means no clear call, values can overlap the other calls; inactive means mostly above about 0.92.
# Assay: chemical genetic growth profiling, strain panel (AID 1159580);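 further: tested at 20 µM; growth read once vehicle control cultures reached saturation at 30 °C; 1 = growth at the plate median or of vehicle wells; lower values mean less growth of the strain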
# Settings: growth OD
smiles,measurement,setting,value
CCCCCCCCNC(C)C(O)c1ccc(SC(C)C)cc1 (stereo not drawn),normalized growth,"S. cerevisiae deletion strains, locus YKL009W, strain mrt4, active compounds read low",0.843 (active)
same,normalized growth,"S. cerevisiae deletion strains, locus YKL068W, active compounds read low",1.02
same,normalized growth,"S. cerevisiae deletion strains, locus YKL085W, strain MDH1 (second series), active compounds read low",0.936
same,normalized growth,"S. cerevisiae deletion strains, locus YKL085W, strain MDH1, active compounds read low",0.936
same,normalized growth,"S. cerevisiae deletion strains, locus YKL160W, strain elf1, active compounds read low",0.0721 (active)
same,normalized growth,"S. cerevisiae deletion strains, locus YKL190W, strain CNB1, active compounds read low",0.0442 (active)
same,normalized growth,"S. cerevisiae deletion strains, locus YKR001C, strain vps1, active compounds read low",0.0592 (active)
same,normalized growth,"S. cerevisiae deletion strains, locus YKR026C, strain gcn3, active compounds read low",0.0783 (active)
same,normalized growth,"S. cerevisiae deletion strains, locus YKR091W, strain srl3, active compounds read low",0.0575 (active)
same,normalized growth,"S. cerevisiae deletion strains, locus YLL001W, strain dnm1, active compounds read low",0.0576 (active)
same,normalized growth,"S. cerevisiae deletion strains, locus YLL026W, active compounds read low",0.0545 (active)
same,normalized growth,"S. cerevisiae deletion strains, locus YLL041C, strain sdh2, active compounds read low",0.0563 (active)
same,normalized growth,"S. cerevisiae deletion strains, locus YLR027C, strain aat2, active compounds read low",0.053 (active)
same,normalized growth,"S. cerevisiae deletion strains, locus YLR039C, strain RIC1, active compounds read low",0.0765 (active)
same,normalized growth,"S. cerevisiae deletion strains, locus YLR058C, strain SHM2, active compounds read low",0.0441 (active)
same,normalized growth,"S. cerevisiae deletion strains, locus YLR102C, strain apc9, active compounds read low",0.0595 (active)
same,normalized growth,"S. cerevisiae deletion strains, locus YLR113W, strain HOG1, active compounds read low",1.04
same,normalized growth,"S. cerevisiae deletion strains, locus YLR221C, strain rsa3, active compounds read low",0.0556 (active)
same,normalized growth,"S. cerevisiae deletion strains, locus YLR258W, strain gsy2, active compounds read low",0.0584 (active)
same,normalized growth,"S. cerevisiae deletion strains, locus YLR262C, strain YPT6 (second series), active compounds read low",0.0924 (active)
same,normalized growth,"S. cerevisiae deletion strains, locus YLR262C, strain YPT6, active compounds read low",0.0999 (active)
same,normalized growth,"S. cerevisiae deletion strains, locus YLR268W, strain sec22, active compounds read low",0.0594 (active)
same,normalized growth,"S. cerevisiae deletion strains, locus YLR320W, strain mms22, active compounds read low",0.0684 (active)
same,normalized growth,"S. cerevisiae deletion strains, locus YLR330W, strain CHS5, active compounds read low",0.0493 (active)
same,normalized growth,"S. cerevisiae deletion strains, locus YLR342W, strain FKS1 (second series), active compounds read low",0.06 (active)
same,normalized growth,"S. cerevisiae deletion strains, locus YLR342W, strain FKS1, active compounds read low",0.0614 (active)
same,normalized growth,"S. cerevisiae deletion strains, locus YLR357W, strain rsc2, active compounds read low",0.111 (active)
same,normalized growth,"S. cerevisiae deletion strains, locus YLR370C, strain arc18, active compounds read low",0.0598 (active)
same,normalized growth,"S. cerevisiae deletion strains, locus YLR371W, strain rom2, active compounds read low",0.0595 (active)
same,normalized growth,"S. cerevisiae deletion strains, locus YLR384C, strain iki3, active compounds read low",0.0596 (active)
same,normalized growth,"S. cerevisiae deletion strains, locus YLR418C, strain cdc73, active compounds read low",0.0837 (active)
same,normalized growth,"S. cerevisiae deletion strains, locus YML016C, strain PPZ1, active compounds read low",0.0438 (active)
same,normalized growth,"S. cerevisiae deletion strains, locus YML032C, strain rad52, active compounds read low",0.0627 (active)
same,normalized growth,"S. cerevisiae deletion strains, locus YML120C, strain ndi1, active compounds read low",0.0554 (active)
same,normalized growth,"S. cerevisiae deletion strains, locus YML124C, strain tub3, active compounds read low",0.0561 (active)
same,normalized growth,"S. cerevisiae deletion strains, locus YMR058W, strain fet3, active compounds read low",0.0583 (active)
same,normalized growth,"S. cerevisiae deletion strains, locus YMR078C, strain ctf18, active compounds read low",0.0681 (active)
same,normalized growth,"S. cerevisiae deletion strains, locus YMR125W, strain sto1, active compounds read low",0.0638 (active)
same,normalized growth,"S. cerevisiae deletion strains, locus YMR129W, active compounds read low",0.057 (active)
same,normalized growth,"S. cerevisiae deletion strains, locus YMR205C, strain PFK2, active compounds read low",0.0745 (active)
same,normalized growth,"S. cerevisiae deletion strains, locus YMR223W, strain ubp8, active compounds read low",0.0556 (active)
same,normalized growth,"S. cerevisiae deletion strains, locus YMR231W, strain pep5, active compounds read low",0.0629 (active)
same,normalized growth,"S. cerevisiae deletion strains, locus YMR263W, strain SAP30, active compounds read low",0.0563 (active)
same,normalized growth,"S. cerevisiae deletion strains, locus YMR307W, strain GAS1, active compounds read low",0.113 (active)
same,normalized growth,"S. cerevisiae deletion strains, locus YNL067W, strain RPL9B, active compounds read low",0.0464 (active)
same,normalized growth,"S. cerevisiae deletion strains, locus YNL071W, strain lat1, active compounds read low",0.0586 (active)
same,normalized growth,"S. cerevisiae deletion strains, locus YNL128W, strain TEP1, active compounds read low",0.0711 (active)
same,normalized growth,"S. cerevisiae deletion strains, locus YNL183C, strain NPR1, active compounds read low",0.916
same,normalized growth,"S. cerevisiae deletion strains, locus YNL209W, strain ssb2, active compounds read low",0.057 (active)
same,normalized growth,"S. cerevisiae deletion strains, locus YNL233W, strain BNI4, active compounds read low",0.0511 (active)
same,normalized growth,"S. cerevisiae deletion strains, locus YNL248C, strain rpa49, active compounds read low",0.0589 (active)
same,normalized growth,"S. cerevisiae deletion strains, locus YNL250W, strain rad50, active compounds read low",0.849 (active)
same,normalized growth,"S. cerevisiae deletion strains, locus YNL271C, strain bni1, active compounds read low",0.501 (active)
same,normalized growth,"S. cerevisiae deletion strains, locus YNL298W, strain CLA4, active compounds read low",0.357 (active)
same,normalized growth,"S. cerevisiae deletion strains, locus YNL307C, strain MCK1, active compounds read low",0.0662 (active)
same,normalized growth,"S. cerevisiae deletion strains, locus YNL322C, strain KRE1 (second series), active compounds read low",0.0644 (active)
same,normalized growth,"S. cerevisiae deletion strains, locus YNR049C, strain mso1, active compounds read low",0.0544 (active)
same,normalized growth,"S. cerevisiae deletion strains, locus YNR052C, strain pop2, active compounds read low",0.0594 (active)
same,normalized growth,"S. cerevisiae deletion strains, locus YOL006C, strain TOP1, active compounds read low",0.0984 (active)
same,normalized growth,"S. cerevisiae deletion strains, locus YOL012C, strain htz1",0.143 (active)
same,normalized growth,"S. cerevisiae deletion strains, locus YOL147C, strain pex11, active compounds read low",0.056 (active)
same,normalized growth,"S. cerevisiae deletion strains, locus YOR001W, strain rrp6, active compounds read low",0.0598 (active)
same,normalized growth,"S. cerevisiae deletion strains, locus YOR061W, strain CKA2, active compounds read low",0.0463 (active)
same,normalized growth,"S. cerevisiae deletion strains, locus YOR069W, strain VPS5, active compounds read low",0.0445 (active)
same,normalized growth,"S. cerevisiae deletion strains, locus YOR070C, strain gyp1, active compounds read low",0.0552 (active)
same,normalized growth,"S. cerevisiae deletion strains, locus YOR080W, strain dia2, active compounds read low",0.0613 (active)
same,normalized growth,"S. cerevisiae deletion strains, locus YOR083W, strain WHI5, active compounds read low",0.0558 (active)
same,normalized growth,"S. cerevisiae deletion strains, locus YOR106W, strain vam3, active compounds read low",0.0599 (active)
same,normalized growth,"S. cerevisiae deletion strains, locus YOR136W, strain idh2, active compounds read low",0.0657 (active)
same,normalized growth,"S. cerevisiae deletion strains, locus YOR144C, strain elg1, active compounds read low",0.0549 (active)
same,normalized growth,"S. cerevisiae deletion strains, locus YOR184W, strain ser1, active compounds read low",0.0604 (active)
same,normalized growth,"S. cerevisiae deletion strains, locus YOR231W, strain MKK1, active compounds read low",0.892
same,normalized growth,"S. cerevisiae deletion strains, locus YOR265W, strain rbl2, active compounds read low",0.056 (active)
same,normalized growth,"S. cerevisiae deletion strains, locus YOR270C, strain vph1, active compounds read low",0.0763 (active)
same,normalized growth,"S. cerevisiae deletion strains, locus YOR290C, strain snf2, active compounds read low",0.0566 (active)
same,normalized growth,"S. cerevisiae deletion strains, locus YOR316C, strain cot1, active compounds read low",0.057 (active)
same,normalized growth,"S. cerevisiae deletion strains, locus YPL051W, strain arl3, active compounds read low",0.0586 (active)
same,normalized growth,"S. cerevisiae deletion strains, locus YPL055C, strain LGE1, active compounds read low",0.0576 (active)
same,normalized growth,"S. cerevisiae deletion strains, locus YPL078C, strain atp4, active compounds read low",0.0619 (active)
same,normalized growth,"S. cerevisiae deletion strains, locus YPL106C, strain sse1, active compounds read low",0.0837 (active)
same,normalized growth,"S. cerevisiae deletion strains, locus YPL240C, strain hsp82, active compounds read low",0.0552 (active)
same,normalized growth,"S. cerevisiae deletion strains, locus YPL256C, strain CLN2, active compounds read low",0.981
same,normalized growth,"S. cerevisiae deletion strains, locus YPR119W, strain clb2, active compounds read low",0.0589 (active)
same,normalized growth,"S. cerevisiae deletion strains, locus YPR141C, strain kar3, active compounds read low",1.06
same,normalized growth,"S. cerevisiae deletion strains, locus YPR163C, strain tif3, active compounds read low",0.0677 (active)
same,normalized growth,"S. cerevisiae deletion strains, locus YPR167C, strain met16, active compounds read low",0.0591 (active)
same,normalized growth,"S. cerevisiae deletion strains, strain wtn01, active compounds read low",0.0573 (active)
same,normalized growth,"S. cerevisiae strains, strain wild type, active compounds read low",0.0449 (active)
